# Shown are actives, neighbours in structure and some others; about 7% of the full set was active somewhere.
# D3 ag – activates the human D3 dopamine receptor | P35462 | D3R DiscoveRx beta-arrestin cells, luminescence, 90 min | max activation, % | actives 0.58% (n = 410,000) | AID 652048; in the data active = max activation above about 30%
# Target sequence (P35462 whole entry, looked up): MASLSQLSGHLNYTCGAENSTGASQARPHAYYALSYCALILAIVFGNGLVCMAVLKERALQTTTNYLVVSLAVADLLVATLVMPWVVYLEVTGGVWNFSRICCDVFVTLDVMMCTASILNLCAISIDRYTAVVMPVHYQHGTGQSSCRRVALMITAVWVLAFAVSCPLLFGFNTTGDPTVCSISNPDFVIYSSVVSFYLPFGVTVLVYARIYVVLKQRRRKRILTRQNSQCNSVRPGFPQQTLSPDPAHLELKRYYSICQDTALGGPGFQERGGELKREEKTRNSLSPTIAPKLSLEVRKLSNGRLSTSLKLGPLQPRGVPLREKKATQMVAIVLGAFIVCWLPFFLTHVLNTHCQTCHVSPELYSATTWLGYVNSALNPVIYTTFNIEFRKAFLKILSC
#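 Cells at 1500/well, incubated overnight, then treated with pinned compounds (dopamine as control) for 90 min at 37 degrees C. DiscoveRx reagent added for 30 - 60 minutes at room temperature; luminescence read.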
# ATXN2 expr inh – ATXN2 expression inhibition; HEK-293 ATXN2-luciferase reporter, luminescence, 24 h; Potency, µM (series often up to 57 µM), usual class: inhibitors; actives 0.72% (n = 360,000); AID 1745845; also: nearly all actives have a fitted effect of over 55% in size
#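 qHTS (up to 57 uM final) was run with 24 h compound exposure of reporter cells at 37 °C. Each well was multiplexed: SteadyGlo luminescence measured ATXN2-luciferase expression after a fluorogenic Gly-Phe-AFC viability readout (25 uM final).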
# ATXN viability – viability counter-screen for ATXN expression inhibitors; actives 0.49% (n = 400,000); Potency, µM (series often up to 56.7 µM), actives largely listed as cytotoxic; S2 cells (HEK-293 line with an ATXN2-luciferase reporter) viability, CellTiter-Fluor protease fluorescence, 24 h; also: nearly all actives have a fitted effect of over 40% in size
# Integrin act MD – activates integrin-mediated alleviation for muscular dystrophy; alpha7betagal myoblasts, beta-gal FDG fluorescence, 48 h; actives 0.064% (n = 350,000); Potency, µM (titrated, usually from 38.3 µM), hits mostly activators; AID 624291; also: nearly all actives have a fitted effect of over 60% in size
#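 alpha7betagal+/- myoblasts (passage 13, 250/well) treated 48 h at 37C with compounds at 1:260 dilution of DMSO stock. Lysed, then beta-galactosidase activity read as FDG fluorescence (ex 480/em 540) after 30 min, with pre-read for autofluorescence.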
# IL-1B inflam inh – inflammasome signaling inhibition, IL-1 beta readout; activity change, % at 57.5 µM; actives 4.7% (n = 360,000); THP-1 LPS/ATP IL-1B secretion, AlphaLISA, 16 h; active compounds read low; in the data active = activity change below about -50%; inconclusive = mostly about -30% to -49%
#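 Secreted IL-1B measured by AlphaLISA bead assay after 16 h compound exposure of THP-1 cells; compounds (final up to 57.5 uM) added 1 h before LPS (250 ng/mL) and ATP (1.25 mM) stimulation; lower signal means less secretion.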
# DRD3 antagonist – blocks the human D3 dopamine receptor. D3R cells, DiscoveRx beta-arrestin luminescence, antagonist mode; active compounds read low. max response, negative = inhibition, %. actives 2.5% (n = 360,000). AID 652054; in the data active = max response below about -50%; inconclusive = no clear call, values can overlap the other calls
#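 Cells plated overnight at 1500 cells/well, then exposed to library compounds with dopamine controls for 90 minutes at 37 degrees C. DiscoveRx reagent added for 30–60 minutes at room temperature; luminescence read, quantitative HTS format.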
# Hits are given with their value; – = inactive; ? = inconclusive; · = no result given; [ ] = another dose, or the depositor's remark. Unless noted, calls follow the shape of the dose curve; as a rule, active = well fitted curve in the direction sought with a large enough effect; inconclusive = small, poorly fitted or top-dose-only effect, or another doubt; inactive = no such curve, though single readings can be large; an effect the other way counts as inactive or inconclusive.
SMILES,D3 ag,ATXN2 expr inh,ATXN viability,Integrin act MD,IL-1B inflam inh,DRD3 antagonist
O=C(N/N=C/c1cccnc1)c1cccc(Br)c1,–,–,–,–,–,–
Cc1cccc(NC(=S)NNC(=O)c2ccc3c(c2)OCO3)c1,–,–,–,–,–,-59.1
Cc1ccc2oc(=O)cc(CN3CCCCC3)c2c1,–,–,–,–,–,–
COc1ccc(C2=NN(C(=O)c3ccncc3)C(c3ccccc3O)C2)cc1 (stereo not drawn),–,–,–,–,–,–
CCOC(=O)C1=C(C)Nc2ncnn2C1c1ccc2c(c1)OCO2 (stereo not drawn),–,–,–,–,–,–
Cc1ccc2oc(=O)cc(CN3CCN(C/C=C/c4ccccc4)CC3)c2c1,–,–,–,–,–,-60
Cc1ccc(C(=O)CSc2nnnn2C(C)C)c(C)c1,–,7.9µM,–,–,–,–
O=C1CN(C(=O)COC(=O)CCc2ccccc2)c2ccccc2N1,–,–,–,–,–,–
COc1cccc(NC(=O)C2(C)CCN2CCc2ccccc2)c1 (stereo not drawn),–,–,?,·,–,–
O=C(CCS(=O)(=O)c1ccccc1)NNC(=O)COc1ccc(F)cc1,–,–,–,–,–,–
CC(NC(=O)Cc1cccc(C(F)(F)F)c1)c1ccc(F)cc1 (stereo not drawn),–,–,?,–,–,–
O=C(Oc1ccc(-c2ccccc2)cc1)c1ccco1,–,–,?,–,–,–
CN1/C(=C\C(=O)Nc2cccc(Cl)c2)C(C)(C)c2ccccc21,–,–,–,–,-72.3,–
N#Cc1c(C(F)(F)F)cc(=O)n2c1[nH]c1ccccc12,–,?,·,–,-74,–
COc1cccc(N2CCN(c3ncnc4c3c(-c3ccccc3)cn4-c3ccc(F)cc3)CC2)c1,–,·,·,·,·,·
Cc1ccc(NC(=O)c2ncc(Cl)c(Cl)c2Cl)cc1C,–,–,?,–,–,–
S=C(NCC1CCCO1)N1CCN(c2nc(-c3ccccc3)cs2)CC1 (stereo not drawn),–,–[11.3 µM],?,–,-58,–
c1ccc(Cn2c(CNc3nc4ccccc4n3CCN3CCCCC3)nc3ccccc32)cc1,–,–,?,–,-51,?
COc1ccc(C2c3ccc4ccccc4c3Oc3ncn(CCN4CCOCC4)c(=N)c32)cc1 (stereo not drawn),–,?,·,–,-79,–
CCc1ccc(NC(=O)CSC2=Nc3ccccc3C3=NC(CC(=O)NCc4ccc5c(c4)OCO5)C(=O)N23)cc1 (stereo not drawn),–,–,25µM,·,·,·
CC(C)=CCC[C@](C)(O)C1CC[C@]2(C)C1[C@H](O)CC1[C@@]3(C)CC[C@H](O[C@@H]4O[C@H](CO)[C@@H](O)[C@H](O)[C@H]4O[C@@H]4O[C@H](CO)[C@@H](O)[C@H](O)[C@H]4O)C(C)(C)C3CC[C@]12C (stereo partly drawn),–,–,–,–,–,-61
CC(C)OP(=O)(OC(C)C)C(Nc1ccccc1)c1ccc2c(c1)OCO2 (stereo not drawn),–,–,–,–,–,–
Fc1ccccc1NC(=S)Nc1ccc(Br)cc1,–,–,–,–,-58,–
O=C(Nc1ccccc1Cl)c1cc(C2CCCCN2S(=O)(=O)c2ccc(F)cc2F)on1 (stereo not drawn),–,–,–,·,–,–
Oc1ccc(-c2c(-c3ccsc3)sc3ccccc23)cc1,36.3,?,?,–,–,–
SMILES,D3 ag,ATXN2 expr inh,ATXN viability,Integrin act MD,IL-1B inflam inh,DRD3 antagonist
COc1ccccc1C(CC(=O)Nc1ccc(C)c(C)c1)c1ccc(OC(C)C)cc1 (stereo not drawn),–,–,–,–,–,–
O=C(c1ccc(F)cc1)C1CCN(Cc2cn[nH]c2-c2ccc(F)cc2)CC1,–,–,–,–,–,?
Cc1cccc(OCC(=O)Nc2ccc3c(c2)nc(CCN2CCN(C)CC2)n3C)c1,–,–,?,–,–,–
COc1cc(Br)c(CC(=O)NNC(=O)c2ccc(F)cc2)cc1OC,–,–,–,–,–,–
O=C(c1n[nH]c(=O)c2ccccc12)N1CCOCC1,–,–,–,–,–,-59
CCc1nc2c(OCCC3CCCCC3)cccn2c1N(C)C(=O)C(C)C,–,?,·,·,?,?
Cc1ccc(CN2C(=O)C3(c4ccccc42)N(c2cccc(F)c2)C(=O)CS3(=O)=O)cc1 (stereo not drawn),–,–,–,·,·,·
CNC(=S)N/N=C/c1ccc(-c2ccc(Cl)c([N+](=O)[O-])c2)o1,–,–[11.3 µM],–,–,-53.8,–
O=C(C1CCN(S(=O)(=O)c2cc(Cl)ccc2Cl)CC1)N1CCOCC1,–,–,–,–,-57,–
Cc1ccc(/C=C2/Sc3ccccc3N(CC(=O)NCC3CCCO3)C2=O)cc1 (stereo not drawn),–,–,?,–,–,–
COc1ccccc1CNC(=O)CCSCc1cccc(Cl)c1,–,–,–,–,-72,–
Cc1ccnc(NC(=O)CS(=O)(=O)Cc2ccccc2)c1,–,–,–,–,–,–
CSc1cccc(NC(=S)N(CCCN2CCCC(C)C2)Cc2cccs2)c1 (stereo not drawn),–,–[11.3 µM],?,–,·,-103.6
Nc1nc(N)c2cc(S(=O)(=O)c3cccc(C(F)(F)F)c3)ccc2n1,–,·,–,–,–,–
Cc1cc(C)n(CC(O)Cn2c3ccc(Cl)cc3c3cc(Cl)ccc32)c(=O)n1 (stereo not drawn),–,32µM,?,–,?,–
O=C(CCN1C(=O)/C(=C/c2ccccc2Cl)SC1=S)Nc1ccccc1C(=O)O,–,–,–,–,–,–
COc1ccc(Cl)cc1S(=O)(=O)NC(C)C(=O)NCCCn1ccnc1 (stereo not drawn),–,–,–,–,–,–
O=C(Nc1cccc(NC(=O)c2cccs2)c1)c1ccc2c(c1)OCO2,–,–,–,–,-77.4,–
NC(=O)C1CCN(C2=C(Cl)C(=O)c3ccccc3C2=O)CC1,–,?,?,–,-98.0,-74.5
COC(=O)[C@]1(Sc2ccccc2)CC(=O)N[C@@H]1c1ccccc1,–,–,–,·,–,–
CC1(C)COC2(OC1)C(=O)Nc1ccccc12,–,–,–,–,–,–
O=C(CSc1nnc2n(C3CCCC3)c(=O)c3ccccc3n12)N1CCCCCC1,34,–,–,–[7.66 µM],–,–
COc1ccc(OC)c(NC(=O)c2cc3oc4ccccc4c3cc2O)c1,–,·,–,–,–,–
Cc1[nH]c(C)c(S(=O)(=O)Nc2ccc(OC(F)(F)F)cc2)c1C(=O)N1CCCCC1,–,–,–,–,?,-91
CC(=O)c1ccc(Nc2cc(C)nc3ncnn23)cc1,–,–,–,–,–,–

# Screens deposited in PubChem BioAssay by National Center for Advancing Translational Sciences (NCATS).
